# Assay results taken from the supplement of paper PMC11417369.
# Over roughly 25,000 sequences, “ln(normalized median fluorescence intensity)” has its median near 9.3; the highest 2% begin near 10. The sample as a whole holds a higher share of the highest values than the screen did.
# System: PF3D7_0420300 AP2 domain 1 (GST-tagged)
# Experiment: gcPBM binding intensity (ln(normalized median fluorescence intensity)); higher = stronger DNA binding
# How it was run: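 The binding buffer was 1× PBS containing 1% milk, 0.2 mg/ml BSA, 0.5% salmon testes DNA and 0.03% Triton X-100. In it, GST-tagged P. falciparum DNA-binding domains expressed in E. coli were applied for 1 h to an Agilent 4 × 180k array of primer-extended double-stranded 36-bp intergenic genomic probes plus negative controls. Binding intensity, read with Alexa488 anti-GST antibody and a 488 nm scan, is the highest Masliner-normalised natural-log median intensity across replicate spots of either probe orientation.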
row,Sequence,gcPBM binding intensity (ln)
1,AAGAATCATATTTAAACACACATACAGATATATATA [CACACA_site5787],9.51
2,TTTGTGATATTATATTGTACCCTATATTTATTATAA [XGTACX_site4240],9.56
3,TTATATTAATTTTGTTGTACTATTTGTGCATTAAAT [XGTACX_site4790],9.21
4,AAAAAAAATACATACACACACACACCCACATATATA [CACACA_site3561],10.1
5,AAAGAAAAAAAAAAAACACACAAAAAAAATCAAAAT [CACACA_site2871],9.94
6,TTTTTTTTTTTTTTTGGTACACATTTTGGTTAATGG [XGTACX_site5109],9.06
7,CCTAAATAATATCTATCACACACGCATATATACATA [CACACA_site8838],9.56
8,TGGTAATACCCATACACACACACATACACATATATA [CACACA_site8877],10.1
9,AAAAAAAAAACAAATGCATGTAATATAAGAATTACA [TGCATGCA_site908],9.27
10,AATAATATTAATAAAAGTACATGTGTAATATATATA [XGTACX_site5922],9.51
11,TTTATATTATAATATAATAATGATCTTAATTTTTTT [XGTACX_negctrl_site100],8.91
12,TTGTTAATAAAAATATTGGAAAGTTTATAAAATTTT [CACACA_negctrl_site1487],8.9
13,TATATAAATAGACACACACACACATATAAATAAATA [CACACA_site7855],10.2
14,ATATGTATAAAAATCCGTACATAAGTGTGCGTATAT [XGTACX_site4376],9.32
15,ATTTAATTTTTTTTTAAACACACATTTTTTTATTTA [CACACA_site8880],9.36
16,AAAAAAAAAAAACATACACACATACATACATATATA [CACACA_site8222],9.82
17,AAAAAAAAAAAAAACATACACACAAATATATACATA [CACACA_site4010],9.67
18,AATCAAAACATTAAAAAGAAAAAATATATATATATA [CACACA_negctrl_site366],9.03
19,TAAATATCAAGACACACACACAAAAGTGAATAAATA [CACACA_site7723],9.9
20,AACCACATACATATAACACACATATACAATATATAT [CACACA_site8607],9.65
21,TATATTGAAAATAAAACATGCAATCACTCATACATA [TGCATGCA_site248],9.36
22,CATATATATATATATACACACATATATATTTTCTTT [CACACA_site1457],9.46
23,GGAACTTATTTTTATACACACATATGTGCATATTAT [CACACA_site629],9.68

row,Sequence,gcPBM binding intensity (ln)
1,TAATAAAAAATATATACACACAAATAAATAAATAAA [CACACA_site4037],9.83
2,GCTCAATTTTTGGGTACACACAAATGTATAAGAATA [CACACA_site7178],9.22
3,CATACACCCAGACACACACACATATATATATATATA [CACACA_site634],9.94
4,TACACGCATAAACACACACACACACCCATATATATA [CACACA_site8114],10.4
5,CACAGACACGGACACACACACATATATAATATATAT [CACACA_site4495],9.98
6,TTCCCATGTAATATTAAACACACACCCATATAACAC [CACACA_site7905],9.76
7,TAAATGTAAAACGAAATGCACACTATGGAAAATATA [CACACA_site724],9.66
8,TATTGTAGAGGCAAAAGTACACATTTAATAATTTCC [XGTACX_site1151],9.23
9,CACAAAAATAAATATAAACACACAATAAATAAATAA [CACACA_site8197],9.75
10,AAAAGGTATGTTATACATAGATATGCACATATATGT [TGCATGCA_negctrl_site96],9.29
11,AAACTTGTAAGAAACACACACACACGCATATAAATA [CACACA_site6518],10
12,AATGTACACGCACCCACACACAAACAAATATAAATA [CACACA_site7319],9.81
13,CTAGCAAATACATACACACACACACGGATACCTATA [CACACA_site7609],10.2
14,TTTAAAAAAATTCATGCACACGAAATAAAAAGCACC [CACACA_site8214],9.71
15,AAAACAAACAGACACACACACATATTTATATTTATA [CACACA_site7681],10.1
16,CTTGTCATTGGGCACACACACATGTATAGGTTATTA [CACACA_site3058],9.7
17,TACACAAGCAGACACACACACATATATATATATATA [CACACA_site1270],9.72
18,TTATATAACATTATTTGTACATATAAAATATGGATG [XGTACX_site8526],9
19,ATTTATAAAACAGGCACACATATAATAAATTTTATA [CACACA_site2600],9.54
20,AATAAAAAGAAACACACACACACACCCATATATATA [CACACA_site3589],10.2
21,CCCACTAAAAAACACACACACACACCCATATATATA [CACACA_site6140],10.2
22,CACAAAAAGAAACACACACACATATATATTTATTAT [CACACA_site3646],10.1
